Assay results reported in the supplement of paper PMC7335073.
The full ranking holds about 4,100 sequences; the median of “relative CpG methylation activity (normalised to average over all NNNCGNNN flanks)” is about 0.87, and the highest 2% start at about 2.4. Many of the other results were omitted from the sample, so the highest values are more common in it than they were.

Molecular target: DNMT3A catalytic domain (mouse) (UniProt O88508)
Assay: relative CpG methylation activity (normalised to average over all NNNCGNNN flanks) (relative (1 = mean)); higher = more methylation of the central CpG
Settings: system: in vitro, murine catalytic domain; CpG state: hemimethylated substrate pool; residues: 608-908
Protocol: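 Deep enzymology: a pool of dsDNA substrates with a central CpG flanked by 10 random nucleotides on each side was methylated by the murine DNMT3A or DNMT3B catalytic domain (0.8 mM SAM, 37 °C, 60 min). Methylation was then read out by hairpin ligation, bisulfite conversion and NGS. Values are the average methylation of each NNNCGNNN context (±3 flanks; the outer flanks are random and averaged over), normalised to the overall mean, so 1 = average activity.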

Row | Sequence | relative CpG methylation activity
1 | GTCCGCCC | 2.41
2 | GATCGCCG | 0.545
3 | GTACGCTG | 1.88
4 | GTTCGCTC | 2.37
5 | TGACGTAC | 0.438
6 | GGCCGCCT | 1.37
7 | CTACGCCC | 2.62
8 | CAGCGCTC | 1.08
9 | ATCCGCCT | 2.5
10 | TTGCGATA | 1.13
11 | CTACGGTC | 1.92
12 | GGACGCCC | 1.88
13 | GAACGCCC | 1.6
14 | GCTCGGCC | 1.3
15 | ACGCGCCG | 1.59
16 | CGACGATT | 0.644
17 | CTACGATG | 1.2
18 | AGGCGCCT | 1.88
19 | AACCGCCT | 1.76
20 | CGGCGTTT | 0.165

Row | Sequence | relative CpG methylation activity
21 | CCACGCCG | 1.71
22 | TGACGTGA | 0.475
23 | TTGCGTCC | 2.39
24 | CATCGGGA | 0.259
25 | AAACGGTC | 0.701
26 | CTACGATC | 2.4
27 | GAGCGCTG | 0.969
28 | GTCCGCTT | 2.54
29 | GTGCGCTC | 2.03
30 | TTCCGCGC | 2.03
31 | ATACGCCG | 2.33
32 | TTACGCCA | 2.33
33 | TCGCGTAG | 0.412
34 | AGACGCTC | 1.49
35 | ACACGCTG | 1.74
36 | GTACGCGC | 2.11
37 | GTCCGCCA | 1.87
38 | TCTCGCCT | 1.73
39 | ACACGGTC | 1.41
40 | TTACGTAT | 1.48

Row | Sequence | relative CpG methylation activity
41 | TTACGCCT | 2.38
42 | AGCCGCAG | 0.256
43 | ATCCGCTA | 1.78
44 | CCACGCCA | 1.91
45 | TAACGTAC | 0.748
46 | TTACGTTG | 1.34
47 | GTCCGCCG | 2.46
48 | TACCGTTT | 0.414
49 | CGTCGTAG | 0.312
50 | TCACGTCA | 2.03
51 | AGCCGTGA | 0.258
52 | CTTCGCTA | 1.66
53 | TTTCGCTC | 2.02
54 | TAACGCCT | 1.2
55 | ATCCGTCC | 2.61
56 | ACCCGGTG | 0.688
57 | GATCGCCA | 0.923
58 | TTACGTCG | 2.52
